Laboratory results published in PubChem BioAssay (Tox21).
Inconclusive results are not listed. The source made the active and inactive calls. Unless noted, calls follow the shape of the full dose curve. Peptide text beside a SMILES is read from it.

Experiments:
[1] = Nuclear factor erythroid 2-related factor 2/antioxidant responsive element (Nrf2/ARE) small molecule agonists: qHTS cell viability counter screen in human keratinocytes (AID 1919968; active = well fitted curve in the direction sought with a large enough effect in the repeat runs; an effect the other way counts as inactive or inconclusive; also: nearly all actives have a fitted effect of over 55% in size)
Outline: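 Seed 1,500 KeratinoSens cells per well, then incubate 5 h at 37 C/5% CO2. Add compounds in DMSO and incubate 23 h. Add CellTiter-Fluor, wait 1 h and read fluorescence.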

[2] = Nuclear factor erythroid 2-related factor 2/antioxidant responsive element (Nrf2/ARE) small molecule agonists: luciferase reporter gene qHTS assay in human keratinocytes (AID 1919969); also: nearly all actives have a fitted effect of over 35% in size
[3] = target: Gonadotropin-releasing hormone receptor (Homo sapiens) (UniProt P30968); assay: Human gonadotropin-releasing hormone receptor (GnRHR) small molecule agonists, calcium flux assay in GnRHR-HEK293 cells (AID 1920063); also: nearly all actives have a fitted effect of over 35% in size
Gonadotropin-releasing hormone receptor (Homo sapiens), sequence (P30968 whole entry, looked up): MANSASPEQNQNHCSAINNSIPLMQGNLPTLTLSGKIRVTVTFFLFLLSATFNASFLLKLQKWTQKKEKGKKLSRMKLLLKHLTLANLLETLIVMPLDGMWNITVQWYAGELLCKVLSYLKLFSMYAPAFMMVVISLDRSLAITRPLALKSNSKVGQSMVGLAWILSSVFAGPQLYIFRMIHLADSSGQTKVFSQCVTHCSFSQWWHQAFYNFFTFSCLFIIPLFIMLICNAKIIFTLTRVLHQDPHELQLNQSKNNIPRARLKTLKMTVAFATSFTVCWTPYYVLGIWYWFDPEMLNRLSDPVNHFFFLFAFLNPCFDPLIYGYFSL
Outline: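 Cells: HEK293 stably expressing human GnRHR. Steps: overnight (18 h) culture, 1 h calcium dye loading at 37 C, compound addition, kinetic fluorescence read at 480/540 nm. Each compound tested at 15 concentrations in triplicate.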

[4] = target: KiSS-1 receptor (Homo sapiens) (UniProt Q969F8); assay: Human kisspeptin (KISS1R) small molecule agonists, calcium flux assay in KISS1R-HEK293 cells (AID 1920064; active = well fitted curve in the direction sought with a large enough effect in the repeat runs; an effect the other way counts as inactive or inconclusive)
KiSS-1 receptor (Homo sapiens), sequence (Q969F8 whole entry, looked up): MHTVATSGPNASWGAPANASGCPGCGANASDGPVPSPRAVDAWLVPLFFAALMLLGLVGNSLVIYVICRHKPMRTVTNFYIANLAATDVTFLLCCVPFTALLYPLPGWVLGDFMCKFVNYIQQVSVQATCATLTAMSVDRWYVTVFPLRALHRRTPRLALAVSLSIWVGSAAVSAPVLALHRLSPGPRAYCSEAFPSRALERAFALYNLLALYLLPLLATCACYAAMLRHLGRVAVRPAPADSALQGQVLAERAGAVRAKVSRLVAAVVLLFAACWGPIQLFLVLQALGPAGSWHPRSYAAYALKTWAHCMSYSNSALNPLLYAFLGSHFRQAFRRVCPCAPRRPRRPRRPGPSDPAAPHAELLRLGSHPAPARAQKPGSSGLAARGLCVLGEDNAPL
Outline: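 Cells plated and incubated 18 h; dye added, 1 h at 37 C; compounds in DMSO pinned in; signal read at 480/540 nm every second for 3 min. Each compound tested at 15 concentrations in triplicate.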

[5] = G protein-coupled receptor (GPCR) small molecule agonists, calcium flux assay: HEK293 wild type cell line counter screen (AID 1920065)
Outline: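 Counter-screen of the Tox21 10K library for non-specific calcium release: dye-loaded cells received compounds in DMSO and were monitored by kinetic fluorescence (480/540 nm, 3 min). Fifteen concentrations, run in triplicate.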

[6] = p53 small molecule agonists, cell-based qHTS assay with human liver microsomes (AID 1963577);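 also: p53 response element beta-lactamase reporter cells with liver microsomes plus NADPH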
Outline: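 Reporter activation was measured by LiveBLAzer fluorescence intensity in p53RE-bla cells, which had been exposed to compounds for 16 h at 37 C alongside 0.5 mg/mL human liver microsomes and 0.5 mg/mL NADPH (final concentrations).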

[7] = p53 small molecule agonists, cell-based qHTS assay with rat liver microsomes (AID 1963578)
Outline: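 Compound in DMSO added to p53RE-bla cells 5 h post-plating; rat microsomes/NADPH 0.5 mg/mL final; 16 h, 37 C; LiveBLAzer 2 h RT.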

[8] = p53 small molecule agonists, cell-based qHTS assay with human liver microsomes: qHTS cell viability counter screen (AID 1963579); also: nearly all actives have a fitted effect of over 45% in size
Outline: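 HLM-supplemented (0.5 mg/mL final) and NADPH-supplemented (0.5 mg/mL final) p53RE-bla cultures, 4,000 cells per well, were dosed with compounds in DMSO for 16 h at 37 C; luminescent ATP detection (CellTiter-Glo, 30 min, room temperature) quantified surviving cells.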

[9] = p53 small molecule agonists, cell-based qHTS assay with rat liver microsomes: qHTS cell viability counter screen (AID 1963580); also: nearly all actives have a fitted effect of over 45% in size
Outline: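 Viability is assessed in parallel with the p53 reporter read: HCT-116 p53RE-bla cells receive compounds plus rat microsomes and NADPH (0.5 mg/mL final apiece), incubate 16 h at 37 C, and then CellTiter-Glo luminescence is recorded.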

[10] = p53 small molecule agonists, cell-based qHTS assay: qHTS cell viability counter screen (AID 1963581); also: nearly all actives have a fitted effect of over 45% in size
Outline: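 Cells: HCT-116 with p53 response element-driven beta-lactamase. Treatment: 16 h, 37 C, compounds in DMSO. Read: CellTiter-Glo luminescence after 30 min RT.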

[11] = p53 small molecule agonists, cell-based qHTS assay (AID 1963582; active = well fitted activation curve with a large enough effect in the signal ratio in the repeat runs, not every such curve was filed as active; the % refers to the signal ratio)
Outline: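 Quantitative HTS in p53RE-bla cells: after a 5 h settling period, compounds delivered in DMSO were left on cells for 16 h at 37 C, and reporter induction was measured as fluorescence following 2 h substrate loading.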

[12] = cAMP Responsive Elements (CRE) small molecule antagonists, cell-based qHTS assay (AID 1963591; active = well fitted inhibition curve with a large enough effect in the signal ratio in the repeat runs, not every such curve was filed as active; the % refers to the signal ratio)
Outline: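 Antagonist mode: test compounds are co-incubated with the adenylyl cyclase activator NKH477 (0.25 uM final) on CRE-bla HEK293T cells for 3 h at 37 °C, followed by LiveBLAzer substrate loading.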

[13] = target: D(2) dopamine receptor (Homo sapiens) (UniProt P14416); assay: Dopamine D2 receptor (DRD2) small molecule agonists, cell-based qHTS assay (AID 1963594); also: nearly all actives have a fitted effect of over 35% in size
D(2) dopamine receptor (Homo sapiens), sequence (P14416 whole entry, looked up): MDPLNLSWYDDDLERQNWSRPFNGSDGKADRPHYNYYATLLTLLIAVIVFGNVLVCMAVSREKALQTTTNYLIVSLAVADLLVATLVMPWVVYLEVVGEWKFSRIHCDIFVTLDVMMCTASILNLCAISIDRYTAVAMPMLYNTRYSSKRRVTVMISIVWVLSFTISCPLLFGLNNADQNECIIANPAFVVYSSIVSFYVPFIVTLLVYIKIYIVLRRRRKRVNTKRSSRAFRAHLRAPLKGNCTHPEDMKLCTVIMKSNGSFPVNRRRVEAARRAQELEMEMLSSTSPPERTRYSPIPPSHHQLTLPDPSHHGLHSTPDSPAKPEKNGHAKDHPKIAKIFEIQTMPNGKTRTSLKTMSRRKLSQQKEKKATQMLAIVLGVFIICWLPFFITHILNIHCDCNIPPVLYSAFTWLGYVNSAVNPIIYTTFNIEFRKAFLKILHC
Outline: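 HEK293 cells stably expressing human DRD2, pre-treated with PDE inhibitor Ro20-1724 (0.1 mM final) and compound 10 min at room temperature, then stimulated with NKH477 (200nM […]) for 30 min. cAMP read by HTRF (665/620 nm).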

[14] = target: D(2) dopamine receptor (Homo sapiens) (UniProt P14416); assay: Dopamine D2 receptor (DRD2) small molecule antagonists, cell-based qHTS assay (AID 1963595; active = well fitted inhibition curve with a large enough effect in the signal ratio in the repeat runs, with a control signal flat; the % refers to the signal ratio)
Outline: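 Antagonist mode in DRD2-HEK293 cells: after compound addition with 0.1 mM Ro20-1724, cells received quinpirole (12 nM) and NKH477 (200 nM) for 30 min at room temperature; HTRF cAMP read after 1 h detection.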

[15] = cAMP Responsive Elements (CRE) small molecule agonists, cell-based qHTS assay (AID 1963590)
Outline: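 Agonist mode qHTS in CRE-bla HEK 293T cells: compounds dosed from DMSO for 3 h at 37 C/5% CO2, followed by LiveBLAzer B/G FRET substrate for 2 h at room temperature.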

[16] = target: Beta-2 adrenergic receptor (Homo sapiens) (UniProt P07550); assay: Adrenergic beta2 receptor (ADRB2) small molecule antagonists, cell-based qHTS assay (AID 1963592); also: series mostly up to about 92 µM; nearly all actives have a fitted effect of over 50% in size
Beta-2 adrenergic receptor (Homo sapiens), sequence (P07550 whole entry, looked up): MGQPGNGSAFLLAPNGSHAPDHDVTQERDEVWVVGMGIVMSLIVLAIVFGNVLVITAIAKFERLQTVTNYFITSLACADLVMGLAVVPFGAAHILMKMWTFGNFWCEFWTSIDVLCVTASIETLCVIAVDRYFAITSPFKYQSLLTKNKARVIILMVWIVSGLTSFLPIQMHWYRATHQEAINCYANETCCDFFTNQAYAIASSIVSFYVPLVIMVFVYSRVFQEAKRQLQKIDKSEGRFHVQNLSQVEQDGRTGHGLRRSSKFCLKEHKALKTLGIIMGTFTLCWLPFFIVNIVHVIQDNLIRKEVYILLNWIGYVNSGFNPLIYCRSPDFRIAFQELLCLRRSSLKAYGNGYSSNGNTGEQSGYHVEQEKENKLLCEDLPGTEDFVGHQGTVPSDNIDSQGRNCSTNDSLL
Outline: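 Cells (CHO, stable ADRB2 overexpression) incubated 18-20hr at 37C; compounds added from DMSO; agonist mix (1nM isoproterenol, 100uM IBMX, 25uM Ro-20-1724) added; 0.5hr RT; d2-cAMP and anti-cAMP-cryptate added; 1hr RT; 665/615 nm read.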

[17] = target: 5-hydroxytryptamine receptor 2A (Homo sapiens) (UniProt P28223); assay: 5-hydroxytryptamine receptor 2A (HTR2A) small molecule agonists, cell-based qHTS assay (AID 1963587); also: nearly all actives have a fitted effect of over 30% in size
5-hydroxytryptamine receptor 2A (Homo sapiens), sequence (P28223 whole entry, looked up): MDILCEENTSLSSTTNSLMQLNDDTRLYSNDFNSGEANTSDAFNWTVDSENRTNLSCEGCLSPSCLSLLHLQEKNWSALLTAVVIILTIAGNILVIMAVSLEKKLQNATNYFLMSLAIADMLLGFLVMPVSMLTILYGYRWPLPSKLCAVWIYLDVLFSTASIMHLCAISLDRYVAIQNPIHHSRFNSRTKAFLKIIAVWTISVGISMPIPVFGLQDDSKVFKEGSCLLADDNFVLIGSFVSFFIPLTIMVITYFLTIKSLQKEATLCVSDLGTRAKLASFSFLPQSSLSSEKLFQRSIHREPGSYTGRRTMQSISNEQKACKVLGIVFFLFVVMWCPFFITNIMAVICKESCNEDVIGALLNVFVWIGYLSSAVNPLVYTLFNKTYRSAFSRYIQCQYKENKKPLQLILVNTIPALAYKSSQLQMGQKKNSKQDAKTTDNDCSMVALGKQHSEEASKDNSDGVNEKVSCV
Outline: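 CHO cells stably expressing human HTR2A, plated 18 h, loaded with calcium dye 1 h at 37 C. Agonist mode: compounds added and intracellular calcium fluorescence recorded kinetically for 2 min at 1 sec intervals.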

[18] = target: Muscarinic acetylcholine receptor M1 (Homo sapiens) (UniProt P11229); assay: Cholinergic receptor muscarinic 1 (CHRM1) small molecule antagonists, cell-based qHTS assay (AID 1963588); also: nearly all actives have a fitted effect of over 40% in size
Muscarinic acetylcholine receptor M1 (Homo sapiens), sequence (P11229 whole entry, looked up): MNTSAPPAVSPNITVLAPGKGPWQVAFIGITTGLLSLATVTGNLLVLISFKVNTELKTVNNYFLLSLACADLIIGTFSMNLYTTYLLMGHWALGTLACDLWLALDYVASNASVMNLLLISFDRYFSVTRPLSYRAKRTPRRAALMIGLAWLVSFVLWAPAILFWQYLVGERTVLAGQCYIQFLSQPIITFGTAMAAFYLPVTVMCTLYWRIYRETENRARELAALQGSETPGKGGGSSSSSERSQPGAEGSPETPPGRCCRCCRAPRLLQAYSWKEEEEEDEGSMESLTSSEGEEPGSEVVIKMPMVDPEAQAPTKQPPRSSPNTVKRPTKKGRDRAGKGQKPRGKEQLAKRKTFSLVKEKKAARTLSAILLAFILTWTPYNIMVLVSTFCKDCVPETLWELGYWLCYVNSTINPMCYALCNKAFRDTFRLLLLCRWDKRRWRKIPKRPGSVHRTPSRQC
Outline: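 CHRM1-CHO calcium-flux assay, antagonist mode. Cells were seeded 18 h, dye-loaded 1 h at 37 C and given compound for 5 min at RT, then acetylcholine was added at 50nM. FDSS fluorescence was read 3 min; 15 concentrations, three runs.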

[19] = target: Muscarinic acetylcholine receptor M1 (Homo sapiens) (UniProt P11229); assay: Cholinergic receptor muscarinic 1 (CHRM1) small molecule agonists, cell-based qHTS assay (AID 1963589); also: nearly all actives have a fitted effect of over 35% in size
Outline: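 Agonist-mode qHTS in CHO cells stably carrying human muscarinic M1. Intracellular calcium is tracked by fluorescence every second after compound transfer; each compound runs at 15 concentrations in three independent runs.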

[20] = target: Beta-2 adrenergic receptor (Homo sapiens) (UniProt P07550); assay: Adrenergic beta2 receptor (ADRB2) small molecule agonists, cell-based qHTS assay (AID 1963593);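 also: CHO cells stably overexpressing human ADRB2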
Outline: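 CHO cells stably over-expressing ADRB2 were plated overnight at 37C, then dosed with compounds plus a stimulation mix containing 100uM IBMX and 25uM Ro-20-1724 for 0.5hr at room temperature. cAMP was measured by HTRF competition, 1hr.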

Measured: Potency

Nc1nnc(-c2cccc(Cl)c2Cl)c(N)n1
not listed: [15] | [16] | [17] | [18] | [19] | [20]
inactive: all other assays above

NC(=O)N1c2ccccc2CC(=O)c2ccccc21
not listed: [13] | [17] | [18] | [19] | [20]
inactive: all other assays above

CCCCCCCCCCCCCC(=O)OCC
not listed: [11]
inactive: all other assays above

COc1cc(CNC(=O)CCCC/C=C/C(C)C)ccc1O
not listed: [13] | [17] | [18] | [19] | [20]
inactive: all other assays above

CC(=O)N[C@@H](CO)C(=O)N[C@@H](CC(=O)O)C(=O)N[C@@H](CCCCN)C(=O)N1CCC[C@H]1C(=O)O (Ac-SDKP-OH)
not listed: [15] | [17] | [18] | [19]
inactive: all other assays above

CN1CCN(c2c(F)cc3c(=O)c(C(=O)O)cn(CCF)c3c2F)CC1
not listed: [12] | [16] | [17] | [18] | [19] | [20]
inactive: all other assays above

CCCCc1nc(Cl)c(CO)n1Cc1ccc(-c2ccccc2-c2nn[nH]n2)cc1
not listed: [12] | [16] | [17] | [18] | [19] | [20]
inactive: all other assays above
